# Results published in PubChem BioAssay.
# Several values for one entry are separate records, joined by “and”; a condition that tells them apart may be missing. Equal entries are not always repeated. A number with no mark means an inactive call. The rule behind the calls is not given here.
# Test system: Aerobactin synthetase IucA (Klebsiella pneumoniae, hypervirulent)
# Test: biochemical IucA inhibition screen of LOPAC library by absorbance (AID 1346212);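 note: 100% = no compound wells and 0% = no enzyme wells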
# Settings: IucA enzyme assay, absorbance (OD) readout; active compounds read low;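 tested at 8 µM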
row,Structure (SMILES),remaining activity
1,C=CC[C@H](N)C(=O)O,95.7%
2,COc1ccccc1N1CCN(CC(O)COc2cccc3ccccc23)CC1 (centres undefined),96.1%
3,CC#CCOC(=O)c1c(C)nc2sc3c(c2c1N)CCC(O)C3 (centres undefined),113%
4,O=C(O)[C@@H]1C[C@@H](C(=O)O)N1,115%
5,COc1ccc2c(c1)CC[C@@H]1[C@@H]2CC[C@]2(C)[C@@H](NCCCCCCN3C(=O)CCC3=O)CC[C@@H]12,119%
6,CN1CCc2cc(Cl)c(O)cc2[C@@H](c2ccccc2)C1,102%
7,CC(C)NC[C@H](O)c1ccc(O)c(O)c1,108% and 104%
8,CC(=O)O[C@H]1C[C@@]2(C)[C@@H](C[C@@H](O)[C@H]3[C@@]4(C)CC[C@@H](O)[C@@H](C)[C@@H]4CC[C@@]32C)/C1=C(\CCC=C(C)C)C(=O)O,96.1%
9,N=C(N)SCCc1ccc(CCSC(=N)N)cc1,102%
10,CCOC(=O)C12CC1/C(=N\O)c1ccccc1O2 (centres undefined),108%
11,Cn1c(=O)c2[nH]c(-c3ccc(S(=O)(=O)O)cc3)nc2n(C)c1=O,117%
12,O=[N+]([O-])c1ccc(-c2nc(-c3ccc(F)cc3)c(-c3ccncc3)[nH]2)cc1,95.7%
13,CN1CCC(=C2c3ccccc3C=Cc3ccccc32)CC1,123%
14,N#Cc1cc([N+](=O)[O-])c2sc(C(N)=O)[n+]([O-])c2c1,106%
15,Cc1cccc(C(=O)NCN2CCN(c3ccccc3C#N)CC2)c1,123%
16,Cc1cnc(C(=O)NCCc2ccc(S(=O)(=O)NC(=O)NC3CCCCC3)cc2)cn1,81%
17,CC(=O)NCCc1ccc(O)c(O)c1,116%
18,CC1CCN(CC[C@H]2CCCN2S(=O)(=O)c2cccc(O)c2)CC1,125%
19,O=c1[nH]c(=O)n([C@H]2C[C@H](O)[C@@H](CO)O2)cc1/C=C/Br,123%
20,Cc1cccc(C#Cc2ccccc2)n1,123%

row,Structure (SMILES),remaining activity
1,c1ccc2c(c1)CCC[C@H]2Nc1nc2ccccc2[nH]1,109%
2,Cn1c(=O)[nH]c2ncn(C)c2c1=O,113%
3,O=C(O)c1ccccc1Nc1cccc(OCc2ccc3ccccc3n2)c1,125%
4,COc1cc(/C=C(\C#N)C(=O)c2ccc(O)c(O)c2)cc(I)c1O,85.4%
5,Cc1[nH]c(=O)c(C#N)cc1-c1ccncc1,123%
6,NC(=NCc1ccc(Cl)c(Cl)c1)NC(=O)c1nc(Cl)c(N)nc1N,105%
7,CC(=O)N[C@@H](Cc1c[nH]c2ccccc12)C(=O)OCc1cc(C(F)(F)F)cc(C(F)(F)F)c1,117%
8,C[C@]12CCC(=O)C=C1CC[C@@H]1[C@@H]2CC[C@@]2(C)[C@H]1CC[C@]2(O)C(=O)CO,110%
9,OC[C@H]1O[C@@H](n2cnc3c(N[C@H]4CC5CCC4C5)ncnc32)[C@H](O)[C@@H]1O (some centres undefined),99.3%
10,CCC(NC(C)C)C(O)c1ccc(O)c(O)c1 (centres undefined),102%
11,CC(C)(C)NC(=O)[C@H]1CC[C@H]2[C@@H]3CC[C@H]4NC(=O)C=C[C@]4(C)[C@H]3CC[C@]12C,119%
12,Cn1cnc2c(NCc3ccccc3)nc(NCCO)nc21,119%
13,CN(C)S(=O)(=O)c1ccc2c(c1)/C(=C/c1cc3c([nH]1)CCCC3)C(=O)N2,121%
14,COc1cc2c(cc1OC)-c1cc(=Nc3c(C)cc(C)cc3C)n(C)c(=O)n1CC2,97.5%
15,O=c1ccn([C@@H]2O[C@H](COP(=O)(O)OP(=O)(O)O)[C@@H](O)[C@H]2O)c(=O)[nH]1,106%
16,CC(COc1ccc(/C=C/c2ccccc2)cc1)[N+](C)(C)C (centres undefined),104%
17,COc1cc(NS(C)(=O)=O)ccc1Nc1c2ccccc2nc2ccccc12,108%
18,N#C/C(=C\c1ccc(O)c(O)c1)C(=O)Nc1ccccc1,103%
19,NC(N)=NC(=O)Cc1c(Cl)cccc1Cl,119%
